In PubChem BioAssay (NCATS):
Results filed as inconclusive are left out. For part of these data: Entries with a potency or affinity are not part of this list. Activity calls are given as the source filed them.

Assays:
[1] = Ebola virus entry assay, green fluorescence channel
[2] = Ebola virus entry assay, blue channel fluorescence
[3] = Ebola virus entry assay, green fluorescence channel; remark: listed apart in the source
[4] = Ebola virus entry assay, ratio channel readout
[5] = Ebola virus entry assay, blue channel fluorescence; remark: listed apart in the source
[6] = Ebola virus entry assay, green channel fluorescence
[7] = Ebola virus entry assay, blue channel fluorescence; remark: listed apart in the source
[8] = Ebola virus entry assay, reporter ratio channel
[9] = Ebola virus entry assay, blue channel (ratio component)
[10] = Ebola virus entry cell assay, ratio channel
[11] = Ebola virus entry assay, ratio channel
[12] = Ebola virus entry reporter assay, green channel fluorescence
[13] = Immunotoxin (HA22) sensitization/mitigation study. Vehicle arm (PBS) (AID 1159510); conditions: cancer cells viability with PBS vehicle (HA22 study); series mostly up to 46.1 µM; note: potency is the fitted concentration of half-maximal effect
[14] = qHTS assay for measurement of the activity of small molecule inhibitors on Zika virus induced Caspase-3 activity in human iPSC derived neural progenitor cells (hNPCs) (AID 1224857; active = well fitted inhibition curve with a large enough effect; note: % of control where 0% means no effect; nearly all actives have a fitted effect of over 65% in size); conditions: hNPCs ZIKV-induced caspase-3/7, Caspase-Glo luminescence, 6 h; series mostly up to 45.7 µM
How it was run: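 Human iPSC-derived neural progenitor cells pretreated 1 hr with compounds, then infected with Zika virus (2 FFU/cell) for 6 hours at 37 C. Caspase-3/7 measured by Caspase-Glo luminescence; % inhibition calculated from induction scaled to uninfected (0%) and infected (100%) wells.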

[15] = qHTS assay for measurement of the activity of small molecule inhibitors on Zika virus induced Caspase-3 activity in human astrocytoma cells (AID 1224859; active = well fitted inhibition curve with a large enough effect;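 note: plate controls were ZIKV-infected untreated cells for no effect and uninfected cells for full effect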); conditions: SNB-19 ZIKV-induced caspase-3/7, luminescence, 6 h; series mostly up to 45.7 µM
How it was run: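 SNB-19 astrocytoma cells, 250/well, pretreated 1 h with compounds, then Zika virus at 2 FFU/cell for 6 h at 37 C; Caspase-Glo 3/7 luminescence after 30 min; percent inhibition normalised to uninfected and infected controls.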

[16] = AC50: Channel type: primary unless noted, outcome: Channel type: primary unless noted
Throughout, for efficacy: 0% is about no effect.

C[N+]1(C)CCC(OC(=O)C(O)(c2ccccc2)C2CCCC2)C1 (centres undefined)
inactive: efficacy [1] 28.8% | outcome [2] | outcome [3] | outcome [4] | outcome [5] | outcome [6] | outcome [7] | outcome [8, 16] | outcome [9] | outcome [10]

Cc1onc(-c2ccccc2Cl)c1C(=O)N[C@@H]1C(=O)N2[C@@H]1SC(C)(C)[C@@H]2C(=O)O
inactive: efficacy [1] 13.5% | outcome [2] | outcome [3] | outcome [4] | outcome [5] | outcome [6] | outcome [7] | outcome [8, 16] | outcome [9] | outcome [10]

CC1(C)S[C@@H]2[C@H](NC(=O)C(C(=O)O)c3ccccc3)C(=O)N2[C@H]1C(=O)O (some centres undefined)
inactive: efficacy [1] 26% | outcome [2] | outcome [3] | outcome [4] | outcome [5] | outcome [6] | outcome [7] | outcome [8, 16] | outcome [9] | outcome [10]

CC(C)(C#N)c1cc(Cn2cncn2)cc(C(C)(C)C#N)c1
inactive: efficacy [1] 15% | outcome [2] | outcome [3] | outcome [4] | outcome [11] | outcome [6] | outcome [7] | outcome [8, 16] | outcome [9] | outcome [12] | outcome [10]

CO/N=C1\CN(c2nc3c(cc2F)c(=O)c(C(=O)O)cn3C2CC2)CC1CN (centres undefined)
inactive: efficacy [1] -13.2% | outcome [2] | outcome [3] | outcome [4] | outcome [11] | outcome [6] | outcome [7] | outcome [8, 16] | outcome [9] | outcome [10]

CCOC(=O)[C@H](CCc1ccccc1)N[C@@H](C)C(=O)N1Cc2cc(OC)c(OC)cc2C[C@H]1C(=O)O
inactive: efficacy [1] 30.5% | outcome [2] | outcome [3] | outcome [4] | outcome [11] | outcome [6] | outcome [7] | outcome [8, 16] | outcome [9] | outcome [10]

CN1C(=O)CC(C)(c2ccccc2)C1=O (centres undefined)
inactive: efficacy [1] -45.4% | outcome [2] | outcome [3] | outcome [4] | outcome [5] | outcome [7] | outcome [8, 16] | outcome [9] | outcome [12] | outcome [10]

CCOC(=O)N1CCC(=C2c3ccc(Cl)cc3CCc3cccnc32)CC1
inactive: efficacy [1] 62.3% | outcome [2] | outcome [3] | outcome [4] | outcome [10]
active: AC50 [11] 6.31 µM | AC50 [8, 16] 6.31 µM

CCCCc1ncc(/C=C(\Cc2cccs2)C(=O)O)n1Cc1ccc(C(=O)O)cc1
inactive: efficacy [1] -11.8% | outcome [2] | outcome [3] | outcome [4] | outcome [11] | outcome [6] | outcome [7] | outcome [8, 16] | outcome [9] | outcome [12] | outcome [10]

CC(C)(C(=O)O)c1ccc(C(O)CCCN2CCC(C(O)(c3ccccc3)c3ccccc3)CC2)cc1 (centres undefined)
inactive: efficacy [1] -13% | outcome [2] | outcome [3] | outcome [4] | outcome [6] | outcome [7] | outcome [8, 16] | outcome [9] | outcome [12] | outcome [10]

CC(C)C1CCC(C(=O)N[C@H](Cc2ccccc2)C(=O)O)CC1 (some centres undefined)
inactive: efficacy [1] -31.7% | outcome [2] | outcome [3] | outcome [4] | outcome [11] | outcome [6] | outcome [7] | outcome [8, 16] | outcome [9] | outcome [10]

C[C@]12CC[C@@H]3c4ccc(O)cc4C[C@@H](CCCCCCCCCS(=O)CCCC(F)(F)C(F)(F)F)[C@H]3[C@@H]1CC[C@@H]2O (some centres undefined)
inactive: efficacy [1] 40.4% | outcome [2] | outcome [3] | outcome [4] | outcome [11] | outcome ([8]; Channel type: confirmation) | outcome ([8]; Channel type: primary) | outcome [9]
active: AC50 [10] 2 µM

O=C(O)P(=O)(O)O
inactive: efficacy [1] -12.5% | outcome [2] | outcome [3] | outcome [4] | outcome [6] | outcome [7] | outcome [8, 16] | outcome [9] | outcome [12] | outcome [10]

Cc1ccccc1N1C(=O)c2cc(S(N)(=O)=O)c(Cl)cc2NC1C (centres undefined)
inactive: efficacy [1] 25.2% | outcome [2] | outcome [3] | outcome [4] | outcome [11] | outcome [6] | outcome [7] | outcome [8, 16] | outcome [9] | outcome [10]

Nc1ccn([C@@H]2O[C@H](CO)[C@@H](O)C2(F)F)c(=O)n1
inactive: efficacy [1] -29.1% | outcome [2] | outcome [3] | outcome [4] | outcome [11] | outcome [6] | outcome [7] | outcome [8, 16] | outcome [9] | outcome [10]
active: Potency [13] 0.0121 µM

CN(N=O)C(=O)N[C@@H]1[C@@H](O)[C@H](O)[C@@H](CO)O[C@@H]1O
inactive: efficacy [1] -17.3% | outcome [2] | outcome [3] | outcome [4] | outcome [11] | outcome [6] | outcome [7] | outcome [8, 16] | outcome [9] | outcome [12] | outcome [10]

CC(C)c1c(C(=O)Nc2ccccc2)c(-c2ccccc2)c(-c2ccc(F)cc2)n1CC[C@@H](O)C[C@@H](O)CC(=O)O
inactive: efficacy [1] 32.2% | outcome [2] | outcome [3] | outcome [4] | outcome [11] | outcome [6] | outcome [8, 16] | outcome [9] | outcome [12] | outcome [10]

N[C@@H]1C[C@H]1c1ccccc1
inactive: efficacy [1] -26.4% | outcome [2] | outcome [3] | outcome [4] | outcome [11] | outcome [6] | outcome [7] | outcome [8, 16] | outcome [9] | outcome [12] | outcome [10] | Potency [14] | outcome [15]

O=C1OCCN1/N=C/c1ccc([N+](=O)[O-])o1
inactive: efficacy [1] 18% | outcome [2] | outcome [3] | outcome [4] | outcome [11] | outcome [6] | outcome [7] | outcome [8, 16] | outcome [9] | outcome [12] | outcome [10]

CC(C)NC[C@@H](O)COc1ccc(CC(N)=O)cc1
inactive: efficacy [1] -16.3% | outcome [2] | outcome [3] | outcome [4] | outcome [6] | outcome [7] | outcome [8, 16] | outcome [9] | outcome [12] | outcome [10]
